Laboratory results: PubChem BioAssay (Tox21)
Inconclusive results are not listed. Active and inactive are the calls of the source. Unless noted, calls come from the whole dose curve; as a rule, active = well fitted curve in the direction sought with a large enough effect in the repeat runs; inconclusive = weak or mixed curves; inactive = no such curve, though single readings can be large; an effect the other way counts as inactive or inconclusive.

What was measured:
[1] = qHTS assay to identify small molecule agonists of the vitamin D receptor (VDR) signaling pathway - cell viability counter screen (AID 743224); note: series mostly up to about 63 µM; nearly all actives have a fitted effect of over 50% in size
How it was run: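 VDR-bla cells were preincubated 4 h at 37C/5% CO2, then exposed to compounds for 16 h. After the 2 h room-temperature bla FRET read, CellTiter-Glo was added to the same wells and luminescence read after 30 min.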

[2] = qHTS assay to identify small molecule antagonists of the vitamin D receptor (VDR) signaling pathway - cell viability counter screen (AID 743225); note: nearly all actives have a fitted effect of over 50% in size
How it was run: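 Luminescent cell viability (CellTiter-Glo) in VDR-bla HEK 293T cells after 16 h compound exposure at 37C in the presence of 3 nM final 1-alpha,25-dihydroxy vitamin D3.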

[3] = qHTS assay to identify small molecule agonists of the NFkB signaling pathway - cell viability counter screen (AID 1159515; calls by dose curve; note: series mostly up to about 61 µM; nearly all actives have a fitted effect of over 55% in size)
How it was run: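 NFkB-bla ME-180 cells, 2,000/well, were plated overnight at 37 C, 5% CO2, then exposed to compounds in DMSO for 5 hr. After the bla FRET read, CellTiter-Glo was added to the same wells; luminescence was read after 30 min at room temperature.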

[4] = qHTS assay to identify small molecule agonists of the endoplasmic reticulum stress response signaling pathway (AID 1159516; active = well fitted activation curve with a large enough effect in the signal ratio in the repeat runs, not every such curve was filed as active; the % refers to the signal ratio)
How it was run: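 CellSensor ESRE-bla HeLa cells, carrying a beta-lactamase reporter driven by the ER stress response element, were plated overnight and exposed to compounds for 5 hr at 37 C. Reporter activity was read as FRET substrate fluorescence after 2 hr at room temperature.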

[5] = qHTS assay to identify small molecule antagonists of the retinoid-related orphan receptor gamma (ROR-gamma) signaling pathway - cell viability counter screen (AID 1159520); note: nearly all actives have a fitted effect of over 50% in size
How it was run: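 Cytotoxicity was read from cellular ATP (CellTiter-Glo luminescence) after 16 hr at 37 C with 1 uM doxycycline induction. The inducer was added 2 hr after compound transfer to Tet-on ROR gamma CHO cells.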

[6] = target: Nuclear receptor ROR-gamma (Homo sapiens) (UniProt P51449); experiment: qHTS assay to identify small molecule antagonists of the retinoid-related orphan receptor gamma (ROR-gamma) signaling pathway (AID 1159521;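 note: CHO cells with doxycycline inducible ROR-gamma driving an RORE luciferase reporter; top concentration of the series differs between compounds; nearly all actives have a fitted effect of over 50% in size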)
How it was run: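 CHO cells expressing RORγ under a TET-on promoter, luciferase under RORE control. Dox 1 uM final, 16 h; compounds added 2 h prior. Luminescence decrease measured.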

[7] = qHTS assay to identify small molecule agonists of the AP-1 signaling pathway - cell viability counter screen (AID 1159525; calls by dose curve; note: nearly all actives have a fitted effect of over 55% in size)
How it was run: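 Luminescent ATP readout (Cell Titer Glo, 30 min RT), normalised to DMSO and tetra n-octyl ammonium bromide controls. Cells were ME-180 AP-1-bla in 0.5% dialyzed FBS Opti-MEM, with a 5 h, 37 °C compound exposure.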

[8] = qHTS assay to identify small molecule agonists of the AP-1 signaling pathway (AID 1159526; calls by dose curve)
[9] = qHTS assay to identify small molecule agonists of the RXR signaling pathway - cell viability counter screen (AID 1159529)
How it was run: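 Same-well viability check after the LiveBLAzer FRET read: CellTiter-Glo added, luminescence measured after 30 min at room temperature. Reporter HEK 293T cells had been treated with compounds for 16 hr following a 5 hr preincubation.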

[10] = qHTS assay to identify small molecule antagonists of the retinoid acid receptor (RAR) signaling pathway - cell viability counter screen (AID 1159551); note: nearly all actives have a fitted effect of over 35% in size
How it was run: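 C3RL4 cells were seeded overnight at 37 C, then treated with compounds plus 1 uM (final) retinol for 6 h at 37 C. Viability was read as ATP by CellTiter-Glo luminescence after 30 min at room temperature.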

[11] = qHTS assay to identify small molecule antagonists of the retinoic acid receptor (RAR) signaling pathway (AID 1159552; note: nearly all actives have a fitted effect of over 50% in size)
How it was run: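 Readout: luciferase luminescence, 30 min post-reagent at RT. Setup: C3RL4 RARE reporter cells, compounds plus retinol 1 uM final, 6 hr incubation at 37 C and 5% CO2.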

[12] = qHTS assay to identify small molecule agonists of the retinoic acid receptor (RAR) signaling pathway (AID 1159553)
How it was run: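 C3RL4 cells carrying a RARE luciferase reporter were plated overnight at 37 C, then exposed to compounds in DMSO for 6 hr at 37 C and 5% CO2. Luminescence was read 30 min after luciferase reagent addition at room temperature.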

[13] = qHTS assay to identify small molecule antagonists of the estrogen related receptor (ERR) signaling pathway from Tox21 library - cell viability counter screen (AID 1224834); note: nearly all actives have a fitted effect of over 30% in size
How it was run: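 ERR reporter cells were plated 6 h before compound addition, then exposed to test compounds in DMSO for 17.5 h at 37 C. Viability was read as CellTiter-Fluor fluorescence after a 30-minute incubation at 37 C.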

[14] = target: Luciferin 4-monooxygenase (Photinus pyralis) (UniProt P08659); experiment: qHTS assay to identify small molecule inhibitors of firefly luciferase (AID 1224835); note: series mostly up to about 120 µM; nearly all actives have a fitted effect of over 25% in size
How it was run: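 Inhibition of purified Photinus luciferase is measured by luminescence. Substrate levels (D-luciferin, ATP) sit at their KM values. Each compound is tested in a concentration series.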

[15] = qHTS assay to identify small molecule agonists of the constitutive androstane receptor (CAR) signaling pathway - cell viability counter screen (AID 1224836); note: series mostly up to about 92 µM; nearly all actives have a fitted effect of over 45% in size
How it was run: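 Compound titrations (15 concentrations) went onto HepG2-CYP2B6-hCAR cells 4 h after seeding, alongside PK11195 at a final 0.75 uM; a 23 h, 37 C/5% CO2 incubation preceded CellTiter-Fluor viability measurement.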

[16] = qHTS assay to identify small molecule antagonists of the constitutive androstane receptor (CAR) signaling pathway - cell viability counter screen (AID 1224837); note: series mostly up to about 92 µM; nearly all actives have a fitted effect of over 45% in size
How it was run: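 HepG2 cells stably expressing hCAR and a CYP2B6-2.2kb reporter were plated and pre-incubated 4 hr at 37 C/5% CO2, then given compounds at 15 concentrations plus 50 nM CITCO (final). After 23 hr, viability was read by CellTiter-Fluor fluorescence.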

[17] = target: Nuclear receptor subfamily 1 group I member 3 (Homo sapiens) (UniProt Q14994); experiment: qHTS assay to identify small molecule antagonists of the constitutive androstane receptor (CAR) signaling pathway (AID 1224838); note: nearly all actives have a fitted effect of over 40% in size
How it was run: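 HepG2 cells stably co-transfected with hCAR and a CYP2B6-2.2kb luciferase reporter were seeded 4 h before compound addition at 15 concentrations. Cells were stimulated with 50 nM CITCO (final) for 24 h at 37 C; luciferase luminescence was then read.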

[18] = target: Nuclear receptor subfamily 1 group I member 3 (Homo sapiens) (UniProt Q14994); experiment: qHTS assay to identify small molecule agonists of the constitutive androstane receptor (CAR) signaling pathway (AID 1224839);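 note: HepG2 cells stably carrying human CAR and a CYP2B6 luciferase reporter; series mostly up to about 92 µM; nearly all actives have a fitted effect of over 15% in size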
How it was run: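 In this screen, CAR-driven CYP2B6 promoter activity is measured by luminescence in HepG2-CYP2B6-hCAR cells after 24 h with test compounds and 0.75 uM PK11195 (final concentration).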

[19] = target: Retinoic acid receptor RXR-alpha (Homo sapiens) (UniProt P19793); experiment: qHTS assay to identify small molecule agonists of the RXR signaling pathway (AID 1159527; calls by dose curve; note: nearly all actives have a fitted effect of over 35% in size)
How it was run: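 Beta-lactamase reporter assay, agonist format. Engineered HEK 293T line, charcoal-stripped FBS at 2%, overnight (16 hr) exposure, fluorescence at 460 and 530 nm after 405 nm excitation.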

Measured: Potency

Sequence of Retinoic acid receptor RXR-alpha (Homo sapiens) (P19793 whole entry, looked up): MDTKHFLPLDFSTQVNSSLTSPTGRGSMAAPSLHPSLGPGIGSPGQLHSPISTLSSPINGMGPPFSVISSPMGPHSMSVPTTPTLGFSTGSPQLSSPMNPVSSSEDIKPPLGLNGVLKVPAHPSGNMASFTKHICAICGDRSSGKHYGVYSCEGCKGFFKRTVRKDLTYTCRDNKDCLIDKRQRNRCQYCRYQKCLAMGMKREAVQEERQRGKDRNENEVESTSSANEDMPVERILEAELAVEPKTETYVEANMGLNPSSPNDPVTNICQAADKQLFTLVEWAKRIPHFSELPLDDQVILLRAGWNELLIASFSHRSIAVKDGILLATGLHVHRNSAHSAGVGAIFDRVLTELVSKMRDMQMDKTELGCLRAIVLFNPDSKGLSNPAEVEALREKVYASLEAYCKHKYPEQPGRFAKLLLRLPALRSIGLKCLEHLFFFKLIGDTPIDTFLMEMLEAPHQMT
Sequence of Luciferin 4-monooxygenase (Photinus pyralis) (P08659 whole entry, looked up): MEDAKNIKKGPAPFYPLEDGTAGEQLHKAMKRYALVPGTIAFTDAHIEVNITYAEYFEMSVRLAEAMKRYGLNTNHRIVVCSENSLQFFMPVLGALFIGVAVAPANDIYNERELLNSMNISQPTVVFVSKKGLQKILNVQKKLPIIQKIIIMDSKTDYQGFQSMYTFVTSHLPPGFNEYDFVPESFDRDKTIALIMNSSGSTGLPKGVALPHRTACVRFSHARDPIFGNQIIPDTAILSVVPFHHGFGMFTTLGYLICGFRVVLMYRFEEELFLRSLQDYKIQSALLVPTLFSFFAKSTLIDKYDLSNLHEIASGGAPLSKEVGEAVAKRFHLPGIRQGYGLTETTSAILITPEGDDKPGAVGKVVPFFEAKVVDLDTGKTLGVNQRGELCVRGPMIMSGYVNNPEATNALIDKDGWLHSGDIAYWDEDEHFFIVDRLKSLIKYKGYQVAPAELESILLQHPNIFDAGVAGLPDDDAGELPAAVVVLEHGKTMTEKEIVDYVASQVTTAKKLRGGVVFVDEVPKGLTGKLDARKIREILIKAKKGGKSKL
Sequence of Nuclear receptor subfamily 1 group I member 3 (Homo sapiens) (Q14994 whole entry, looked up): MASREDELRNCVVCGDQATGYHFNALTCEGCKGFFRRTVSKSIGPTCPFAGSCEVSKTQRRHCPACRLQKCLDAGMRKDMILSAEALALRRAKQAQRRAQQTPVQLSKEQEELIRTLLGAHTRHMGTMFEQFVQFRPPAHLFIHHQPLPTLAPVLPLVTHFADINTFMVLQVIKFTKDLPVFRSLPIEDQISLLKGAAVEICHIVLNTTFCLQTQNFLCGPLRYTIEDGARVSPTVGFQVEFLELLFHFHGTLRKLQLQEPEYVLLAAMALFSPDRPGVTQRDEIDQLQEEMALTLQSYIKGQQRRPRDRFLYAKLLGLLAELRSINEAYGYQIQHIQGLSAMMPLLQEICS

CC(C)(C)C(=O)NCCCC(=O)O
not listed: [19]
inactive: all other assays above

CN1CCN(C(=O)C2CCCCC2)CC1
not listed: [19]
inactive: all other assays above

CCN1CCN(C(=O)N[C@@H](C(=O)N[C@@H]2C(=O)N3[C@@H]2SC(C)(C)[C@H]3C(=O)O)c2ccccc2)C(=O)C1=O
not listed: [1] | [17] | [18]
inactive: all other assays above

CCCCNCC
not listed: [9]
inactive: all other assays above

O=C1Nc2ccccc2C1=O
not listed: [9] | [18]
inactive: all other assays above

Cc1cc(C)c(C)c(C)c1
not listed: [17] | [19]
inactive: all other assays above

O=C[C@@H](O)[C@H](O)[C@H](O)CO
inactive: all assays above
